# Experimental data from PubChem BioAssay AID1274 (Emory University Molecular Libraries Screening Center, 2008).
# Hit rate of the full screen: of about 220,000 compounds, about 1,100 (0.5%) were called active.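 Rule for the calls: active = inhibition above about 30% (limit read from the data); inactive = the rest.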 The full list was thinned out, with actives kept by preference.
# Target: Neutrophil cytosol factor 1 (Homo sapiens) (UniProt P14598)
# Experiment: p47phox/p22phox peptide binding inhibitors, primary screen, biochemical, uHTS, NADPH oxidase regulatory subunit (AID 1274);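 note: 0% = p47phox with labelled peptide and 100% = labelled peptide alone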
# Settings: fluorescence polarization, 2 h, at 24.7 µM, active compounds read high
# Chain of Neutrophil cytosol factor 1 (Homo sapiens) (P14598 whole entry, looked up): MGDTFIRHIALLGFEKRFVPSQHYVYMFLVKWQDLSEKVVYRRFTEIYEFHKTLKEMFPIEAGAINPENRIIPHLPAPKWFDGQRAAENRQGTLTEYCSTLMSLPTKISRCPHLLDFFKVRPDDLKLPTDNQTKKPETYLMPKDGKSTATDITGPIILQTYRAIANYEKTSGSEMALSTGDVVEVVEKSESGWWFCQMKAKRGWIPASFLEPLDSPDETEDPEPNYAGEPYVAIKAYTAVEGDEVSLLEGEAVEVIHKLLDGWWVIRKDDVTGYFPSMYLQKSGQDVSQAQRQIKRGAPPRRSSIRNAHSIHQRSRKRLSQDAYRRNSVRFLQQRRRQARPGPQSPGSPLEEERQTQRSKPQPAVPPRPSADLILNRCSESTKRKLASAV
row,SMILES,inhibition
1,O=c1[nH]n(-c2ccc([N+](=O)[O-])cc2)c(=O)c2ccccc12,43.7% (active)
2,O=c1ccnc(Nc2ccc(Cl)cc2)[nH]1,-15.2% (inactive)
3,CCOC(=O)C1CCN(c2ncnc3c2oc2ccc(Br)cc23)CC1,48.6% (active)
4,Cc1ccnc(NS(=O)(=O)c2ccc(NC(=O)c3ccc(S(=O)(=O)N4CCOCC4)cc3)cc2)n1,-8.81% (inactive)
5,COc1ccccc1OCCNC(=O)c1cc([N+](=O)[O-])cc([N+](=O)[O-])c1,5.08% (inactive)
6,Cc1cccc(C)c1NC(=O)C1(N(C(=O)c2ccccn2)c2ccc(O)cc2)CCCCC1,-4.76% (inactive)
7,O=P(O)(CN1CCCCCC1)C1Cc2ccccc2C1,-16.2% (inactive)
8,Oc1ccc(N2CCN(C(=S)NCc3ccccc3)CC2)cc1,-4.47% (inactive)
9,COc1ccc(CN2CCOC2=O)cc1OC,-11.8% (inactive)
10,COc1ccc(SCCN2CCN(CC(C)C)CCC2=O)cc1,-5.09% (inactive)
11,COc1ccc(/C=N/n2nnnc2N)cc1OC,31.6% (active)
12,COc1ccccc1C(=O)NN1C(=O)C2C3C=CC(O3)C2C1=O (configuration not stated),-8.76% (inactive)
13,COc1ccc(-c2noc(-c3cccc(OC)c3OC)n2)cc1OC,-9.37% (inactive)
14,O=C(NN1C(=O)C2CCCCC2C1=O)c1ccco1 (configuration not stated),8.97% (inactive)
15,Cc1ccc(-c2cc(C(=O)NCc3cn(C)nc3C)c3cc(Br)ccc3n2)cc1,31.9% (active)
16,CCc1ccc(-c2nn(-c3ccccc3)cc2CSC(=N)N)cc1,51% (active)
17,CCc1ccc(C2C(C#N)=C(N)N(N(C)C)C3=C2C(=O)CCC3)s1 (configuration not stated),-16.9% (inactive)
18,COc1cccc2c1OCC(CN1CCN(C3CCCCC3)C(CCO)C1)=C2 (configuration not stated),-0.19% (inactive)
19,COc1ccccc1CC(=O)Nc1ccc(F)cc1F,6.55% (inactive)
20,O=C(NN1C(=O)C2C(C1=O)C1C=CC2C12CC2)c1ccccc1Cl (configuration not stated),43.4% (active)
21,Oc1c(CN2CCN(c3ccc(F)cc3)CC2)cc(Cl)c2cccnc12,11.9% (inactive)
22,CC(Oc1ccc(-c2ccccc2)c(F)c1)c1ccn(S(=O)(=O)c2cccc3ccccc23)n1 (configuration not stated),30.5% (active)
23,Cc1nnc(NC(=O)CSc2nccn2-c2cccc(C)c2C)s1,-2.14% (inactive)
24,Cc1c(C)c(C)c2[nH]c(=S)[nH]c2c1C,-7.18% (inactive)

row,SMILES,inhibition
1,COc1cc(C(F)(F)F)nc2c(Br)c(C(C)(C)C)nn12,7.7% (inactive)
2,Oc1ccc(CNc2ccccc2O)cc1,72.8% (active)
3,Oc1ccc(N=Cc2c(O)ccc3ccccc23)cc1,-7.4% (inactive)
4,CCOC(=O)c1sc(=S)n(-c2cccc(OC)c2)c1N,-12.7% (inactive)
5,CC(C)CNC(=O)COC(=O)c1ccccc1OCC(=O)Nc1ccc(Br)cc1,0.42% (inactive)
6,Cn1c(SCC(=O)Nc2cccc(O)c2)nnc1-c1ccc(S(=O)(=O)N2CCOCC2)cc1,36.6% (active)
7,Cc1ccc(C)c(-n2ccnc2SCC(N)=O)c1,-6.63% (inactive)
8,O=C(COc1ccc([N+](=O)[O-])cc1Cl)Nn1cnnc1,-5.37% (inactive)
9,COc1ccc(F)cc1S(=O)(=O)N1CCCCC1,-2.33% (inactive)
10,OC(CNCc1ccc2c(c1)OCO2)COc1ccccc1 (configuration not stated),-9.52% (inactive)
11,CC1=NN(C(=O)c2ccccc2Br)C(O)(c2cccnc2)C1 (configuration not stated),1.24% (inactive)
12,CCNC(=S)N1CCC(c2nc3cc(C)c(C)cc3[nH]2)CC1,-2.83% (inactive)
13,Cc1cccc2cc(CN(Cc3cccs3)C(=S)NCc3ccco3)c(=O)[nH]c12,-184% (inactive)
14,CC(C)NC(=S)N1CCN(C(c2ccccc2)c2ccccc2)CC1,-3.69% (inactive)
15,O=C(Nc1ccccc1)O/N=C1/CCCc2occc21,-10.7% (inactive)
16,Oc1c(C=Nc2cccc3nsnc23)ccc2ccccc12,-51.3% (inactive)
17,CCn1cc(C(=O)NCCCN2CCCCCC2)c(=O)c2cc(S(=O)(=O)N3CCc4ccccc4C3)ccc21,-1.11% (inactive)
18,Oc1ccc(N=Nc2nccs2)c(O)c1,-48.9% (inactive)
19,CCc1nnc(NC(=O)c2c(O)c3c([nH]c2=O)CCCC3)s1,-3.43% (inactive)
20,CN(C)c1nc(=Nc2cccc(Cl)c2)ss1,-21.8% (inactive)
21,Cc1nn(Cc2ccccc2)c(C)c1C(=O)NCCN1C(=O)S/C(=C\c2ccc(F)cc2)C1=O,19.6% (inactive)
22,CC(CNS(=O)(=O)c1ccc(Br)cc1)CN(C)C (configuration not stated),92% (active)
23,CC(C)N1CCC(N2CCN(Cc3cccnc3)CC2CCO)CC1 (configuration not stated),-4.11% (inactive)
24,O=C(NCc1ccco1)C1CCCN1S(=O)(=O)c1ccccc1C(F)(F)F (configuration not stated),-2.26% (inactive)

row,SMILES,inhibition
1,CCc1ccc(NC(=O)CN2C(=O)CSC2=O)cc1,1.09% (inactive)
2,Cc1nc2nc(C)c(CCC(=O)N3CCN(c4ccccc4)CC3)c(C)n2n1,37.8% (active)
3,CCOC(=O)C1(S(=O)(=O)c2ccccc2)CCN(Cc2ccccc2)CC1,-0.94% (inactive)
4,Cc1cc(C)c2nc3nc(C)cc(C)c3c(N)c2c1,35.3% (active)
5,CCn1c(CNS(=O)(=O)c2ccc(Cl)cc2)n[nH]c1=S,-6.22% (inactive)
6,O=C(COc1ccc2oc3c(c2c1)CCCC3)Nc1ccccn1,178% (active)
7,Cc1nc(C)c(-c2csc(NCCc3ccccc3)n2)s1,-1.49% (inactive)
8,Cc1cc(C)cc(OCC(=O)Nc2ccc(S(=O)(=O)Nc3ccccn3)cc2)c1,-4.16% (inactive)
9,COCCn1c(SCC(=O)Nc2cc(OC)ccc2OC)nc2c(c1=O)SC(C)C2 (configuration not stated),-1.72% (inactive)
10,COc1cc(OC)cc(-c2nc3nc(C)c(CCC(=O)NCc4ccco4)c(C)n3n2)c1,-14.7% (inactive)
11,COc1ccc(-c2csc(-c3cccs3)n2)cc1OC,-15.5% (inactive)
12,CCc1ccccc1NC(=O)CSc1nnc(CCNC(=O)OC(C)(C)C)o1,-6.69% (inactive)
13,O=C1CN(C(=O)CN2C(=O)NC3(CCCCC3)C2=O)c2ccccc2N1,-8.11% (inactive)
14,O=C(Nc1ccc(S(=O)(=O)N2CCOCC2)cc1)c1ccc2ncsc2c1,-9.71% (inactive)
15,Cc1cc(C)c2nc(-c3ccco3)cc(C(=O)O)c2c1,-9.96% (inactive)
16,S=c1[nH]nc(NCCc2ccccc2)s1,35.4% (active)
17,S=c1[nH]nc(Nc2ccccc2)s1,6.03% (inactive)
18,Oc1ccc2ccccc2c1C=Nc1ccccc1,-17.1% (inactive)
19,O=C(Nc1ccccc1)N(Cc1cccnc1)Cc1ccco1,-9.87% (inactive)
20,CN1/C(=C\C=C2\N=C(c3ccc(F)cc3)OC2=O)C(C)(C)c2ccccc21,149% (active)
21,C[C@@H]1CC[C@]2(O[C@@H](CCO)C[C@H](O)[C@H]2O)O1,5.45% (inactive)
22,Cc1ccc(SCC(=O)c2cc(C)c(OC(=S)N(C)C)c(C)c2)cc1,-4.09% (inactive)
23,O=C(Cc1cccs1)Nc1nnc(SCc2ccc(F)cc2)s1,-11.1% (inactive)
24,O=[N+]([O-])c1cccc(-c2nnc3c4ccccc4c4ccccc4n23)c1,-1.55% (inactive)
